{"source": "paper PMC4336329", "about": "(PLoS ONE, 2015)", "note": "Hit rate of the full screen: of about 310,000 compounds, about 14,000 (4.5%) showed an effect of 50% or more. The effect is printed as a negative number. Only a selection was taken, and strong results are over-represented in it overall.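 Also: peak tail current of the secondary pulse compared with the same well before compound.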"}
{"biological_target": "human ether-à-go-go-related gene (hERG) potassium channel (human, UniProt Q12809)", "sequence (Q12809 whole entry, looked up)": "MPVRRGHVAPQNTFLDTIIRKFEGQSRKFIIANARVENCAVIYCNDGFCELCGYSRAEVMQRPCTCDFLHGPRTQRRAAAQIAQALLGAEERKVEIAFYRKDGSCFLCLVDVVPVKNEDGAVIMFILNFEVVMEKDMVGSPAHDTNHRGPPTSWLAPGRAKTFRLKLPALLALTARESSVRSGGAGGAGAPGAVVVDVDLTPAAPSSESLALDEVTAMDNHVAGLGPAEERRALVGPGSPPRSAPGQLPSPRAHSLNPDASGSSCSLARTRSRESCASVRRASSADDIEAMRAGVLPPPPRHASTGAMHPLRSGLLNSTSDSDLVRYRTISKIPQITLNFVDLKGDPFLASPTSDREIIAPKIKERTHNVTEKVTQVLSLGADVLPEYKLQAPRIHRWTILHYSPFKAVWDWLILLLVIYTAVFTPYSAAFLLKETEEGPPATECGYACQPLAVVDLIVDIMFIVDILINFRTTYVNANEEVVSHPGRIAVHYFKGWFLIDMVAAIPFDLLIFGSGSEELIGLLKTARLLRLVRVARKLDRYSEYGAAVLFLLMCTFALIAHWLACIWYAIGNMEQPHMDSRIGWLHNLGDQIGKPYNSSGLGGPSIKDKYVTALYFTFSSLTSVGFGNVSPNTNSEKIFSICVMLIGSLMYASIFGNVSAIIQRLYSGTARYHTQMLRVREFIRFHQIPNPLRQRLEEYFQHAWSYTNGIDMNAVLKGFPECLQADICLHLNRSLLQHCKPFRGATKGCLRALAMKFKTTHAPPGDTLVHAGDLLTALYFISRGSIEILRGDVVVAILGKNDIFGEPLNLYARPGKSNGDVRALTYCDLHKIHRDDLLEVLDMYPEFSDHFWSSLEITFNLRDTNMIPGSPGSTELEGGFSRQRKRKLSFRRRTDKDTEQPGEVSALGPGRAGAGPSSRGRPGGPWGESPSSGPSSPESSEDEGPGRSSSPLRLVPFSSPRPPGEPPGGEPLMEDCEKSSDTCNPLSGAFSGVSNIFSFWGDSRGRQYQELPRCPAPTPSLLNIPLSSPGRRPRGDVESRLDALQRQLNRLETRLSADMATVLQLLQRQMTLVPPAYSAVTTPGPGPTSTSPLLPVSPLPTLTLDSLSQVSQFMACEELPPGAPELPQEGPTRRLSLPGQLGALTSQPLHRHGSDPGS", "assay": "primary screen, population patch clamp on CHO cells stably expressing hERG; higher = less effect of the substance", "units": {"hERG current change (%, negative = inhibition) at 10uM": "%"}}
{"smiles": "CCOc1cc(/C=C2/C(=O)ON=C2C)ccc1OCc1ccccc1F", "hERG current change (%, negative = inhibition) at 10uM": 10.6}
{"smiles": "Cn1c(Sc2ccc([N+](=O)[O-])cc2C(F)(F)F)nnc1-c1ccccc1", "hERG current change (%, negative = inhibition) at 10uM": -55}
{"smiles": "Clc1ccc(-c2[nH]ncc2N=Nc2ccccc2)cc1", "hERG current change (%, negative = inhibition) at 10uM": 15.3}
{"smiles": "CCCCN(CCCC)CCCNC(=O)CC1Oc2ccc(C)cc2NC1=O", "note": "(stereo not shown)", "hERG current change (%, negative = inhibition) at 10uM": -49.5}
{"smiles": "Cc1ccccc1NC(=S)N(CCN1CCCCCC1)Cc1cccs1", "hERG current change (%, negative = inhibition) at 10uM": -39.5}
{"smiles": "CC1=NNC(=O)C1CC(=O)N/N=C/c1ccc(C)o1", "note": "(stereo not shown)", "hERG current change (%, negative = inhibition) at 10uM": 10.7}
{"smiles": "CCCCOc1nc2ccccc2nc1NS(=O)(=O)c1ccc(F)cc1", "hERG current change (%, negative = inhibition) at 10uM": -5.01}
{"smiles": "COC(=O)c1cccc(N2C(=O)c3ccccc3S2(=O)=O)c1", "hERG current change (%, negative = inhibition) at 10uM": -9.36}
{"smiles": "Cn1c(=O)n(C)c2cc(NC(=O)CSc3ccccc3)ccc21", "hERG current change (%, negative = inhibition) at 10uM": 4.01}
{"smiles": "CCOc1cc(N2CCOCC2)c(OCC)cc1NC(=O)CN1C(=O)NC(CC(C)C)C1=O", "note": "(stereo not shown)", "hERG current change (%, negative = inhibition) at 10uM": -70.4}
{"smiles": "CCOC(=O)N1CCN(c2nc(-c3ccccc3)c3cc(C)ccc3n2)CC1", "hERG current change (%, negative = inhibition) at 10uM": -8.98}
{"smiles": "CCOC(=O)c1c(NC(=O)c2ccco2)n(C2CCCCC2)c2nc3ccccc3nc12", "hERG current change (%, negative = inhibition) at 10uM": -35.6}
{"smiles": "CCN(CC)C(=O)c1ccc(CS(=O)(=O)c2ccc(OC)cc2)o1", "hERG current change (%, negative = inhibition) at 10uM": -0.122}
{"smiles": "CN1CCN(C(=O)CSc2nc(-c3cccs3)ccc2C#N)CC1", "hERG current change (%, negative = inhibition) at 10uM": -4.44}
{"smiles": "COc1cc(CNCc2ccc(SC)cc2)cc(OC)c1", "hERG current change (%, negative = inhibition) at 10uM": -14.9}
{"smiles": "O=C(NCCC1=CCCCC1)c1cccc2c1C(=O)N(C1CCCCC1)C2", "hERG current change (%, negative = inhibition) at 10uM": 9.87}
{"smiles": "CCOC(=O)N1CCN(S(=O)(=O)c2ccc(C(=O)N(CCCN(C)C)c3nc4ccc(Cl)cc4s3)cc2)CC1.Cl", "hERG current change (%, negative = inhibition) at 10uM": -58.4}
{"smiles": "Br.COC(=O)Cn1c(=N)n(CCN2CCCCC2)c2ccccc21", "hERG current change (%, negative = inhibition) at 10uM": -19.2}
{"smiles": "CCOc1nc2ccccc2cc1C=O", "hERG current change (%, negative = inhibition) at 10uM": -5.31}
{"smiles": "Cc1ccc2[nH]c3c(=O)n(CC(=O)NCc4ccco4)ncc3c2c1", "hERG current change (%, negative = inhibition) at 10uM": 21.9}
{"smiles": "Cc1nc(=S)c2c([nH]1)-c1ccccc1CC21CCCCC1", "hERG current change (%, negative = inhibition) at 10uM": 10.8}
{"smiles": "CCOC(=O)COc1c(OC)cc(Cl)cc1C1Nc2ccccc2C(=O)N1c1cccc(C)c1", "note": "(stereo not shown)", "hERG current change (%, negative = inhibition) at 10uM": -8.45}
{"smiles": "Cc1sc(NC(=O)c2sc3nc4c(C)cccc4cc3c2N)c(C#N)c1C", "hERG current change (%, negative = inhibition) at 10uM": 8.29}
{"smiles": "COc1ccc(/C=C/c2c([N+](=O)[O-])c(=O)n(C)c(=O)n2C)c(OC)c1OC", "hERG current change (%, negative = inhibition) at 10uM": 13}
{"smiles": "Cl.c1ccc2c(c1)oc1c(NCCN3CCOCC3)ncnc12", "hERG current change (%, negative = inhibition) at 10uM": -5.4}
{"smiles": "COc1cccc(NC(=O)Cn2nc(Cc3cccnc3)c3ccccc3c2=O)c1", "hERG current change (%, negative = inhibition) at 10uM": -34.6}
{"smiles": "COc1ccc2c(c1)c(=O)c(C(=O)c1ccc(F)cc1)cn2CC(=O)Nc1ccc(F)cc1", "hERG current change (%, negative = inhibition) at 10uM": -5.61}
{"smiles": "CSc1nnnn1CCn1nnnc1SC", "hERG current change (%, negative = inhibition) at 10uM": 10.1}
{"smiles": "COc1ccc(C2=NOC(C)(c3nnc(-c4ccncc4)o3)C2)cc1", "note": "(stereo not shown)", "hERG current change (%, negative = inhibition) at 10uM": 1.73}
{"smiles": "C/C=C/n1ccnc1CC(O)(c1ccccc1)c1ccc(C)cc1", "note": "(stereo not shown)", "hERG current change (%, negative = inhibition) at 10uM": -22.5}
{"smiles": "CCN1CCc2nc3ccccc3c(C(=O)Nc3ccc(F)cc3)c2C1", "hERG current change (%, negative = inhibition) at 10uM": -74.5}
{"smiles": "O=C(c1cc(COc2ccc(F)cc2Cl)on1)N1CCCCCCC1", "hERG current change (%, negative = inhibition) at 10uM": 0.909}
{"smiles": "OC(CCN1CCOCC1)c1ccccc1", "note": "(stereo not shown)", "hERG current change (%, negative = inhibition) at 10uM": 4.54}
{"smiles": "CCOc1ccc(-c2nnc3ccc(SCC(=O)NCc4ccco4)nn23)cc1", "hERG current change (%, negative = inhibition) at 10uM": -8.72}
{"smiles": "CC(C)C[C@H](NC(=O)N1CC(=O)Nc2ccccc21)C(=O)N[C@@H](Cc1ccccc1)C(=O)O", "hERG current change (%, negative = inhibition) at 10uM": 13.2}
{"smiles": "C=CCn1c(SCc2cc(=O)n3ccsc3n2)nc2scc(C3CC3)c2c1=O", "hERG current change (%, negative = inhibition) at 10uM": -9.75}
{"smiles": "O=C(CCC(=O)OCC(=O)c1ccc([N+](=O)[O-])cc1)NC1CCCCC1", "hERG current change (%, negative = inhibition) at 10uM": -0.724}
{"smiles": "Cc1cccc(NC(=O)CSc2nc3ccccc3nc2N2CCCCC2)c1", "hERG current change (%, negative = inhibition) at 10uM": -36.5}
{"smiles": "O=C(NCCCl)Nc1cccnc1Cl", "hERG current change (%, negative = inhibition) at 10uM": 12.2}
{"smiles": "CCCCc1ccc(N=N/C(C(=O)Nc2cc(OC)c(NC(C)=O)cc2OC)=C(/C)O)cc1", "hERG current change (%, negative = inhibition) at 10uM": 14.2}
{"smiles": "COC(=O)c1c(C(=O)OC)c(-c2ccc(C)cc2)n2c1CS(=O)C2", "note": "(stereo not shown)", "hERG current change (%, negative = inhibition) at 10uM": -53.8}
{"smiles": "O=C(Nc1ccc(O)c(-c2nc3ccccc3s2)c1)c1cccs1", "hERG current change (%, negative = inhibition) at 10uM": -9.79}
{"smiles": "O=C(COc1ccccc1)N1CCN(C(=O)c2ccc([N+](=O)[O-])cc2)CC1", "hERG current change (%, negative = inhibition) at 10uM": -62.4}
{"smiles": "O=[N+]([O-])c1cc(F)c(N2CCCCC2)cc1Br", "hERG current change (%, negative = inhibition) at 10uM": -3.83}
{"smiles": "CSc1ccc(CN2CCN(C(=O)COc3ccc(C)cc3)CC2)cc1.O=C(O)C(=O)O", "hERG current change (%, negative = inhibition) at 10uM": -60.4}
{"smiles": "Clc1ccc(-c2csc(N/N=C\\c3cccnc3)n2)cc1", "hERG current change (%, negative = inhibition) at 10uM": 6.05}
{"smiles": "Cc1ccc(S(=O)(=O)N(CCCN2CCCC2=O)Cc2cc3c(C)ccc(C)c3[nH]c2=O)cc1", "hERG current change (%, negative = inhibition) at 10uM": -64}
{"smiles": "COc1ccc(NC(=O)C(=O)N/N=C\\c2ccc(CNC(=O)C(=O)Nc3ccc(C)c(C)c3)o2)c(OC)c1", "hERG current change (%, negative = inhibition) at 10uM": 9.12}
{"smiles": "N#Cc1ccc(NC(=O)N2CCC(c3nc4c(nnn4Cc4cccc(Cl)c4)c(=O)[nH]3)CC2)cc1", "hERG current change (%, negative = inhibition) at 10uM": 3.5}
{"smiles": "Cc1ccccc1C(=O)Nc1ccnn1C1CCN(CC2CC=CCC2)CC1", "note": "(stereo not shown)", "hERG current change (%, negative = inhibition) at 10uM": -72.6}
{"smiles": "CC/C(C)=N/NC(=O)c1[nH]c2ccc(C)cc2c1-c1ccccc1", "hERG current change (%, negative = inhibition) at 10uM": 0.516}
{"smiles": "Cc1ccc(CN2CCN(Cc3ccc4ncccc4c3)CC2CCO)cc1", "note": "(stereo not shown)", "hERG current change (%, negative = inhibition) at 10uM": -58.9}
{"smiles": "CCN(C(=O)CSc1nc2nc(C)cc(C)n2n1)C1CCS(=O)(=O)C1", "note": "(stereo not shown)", "hERG current change (%, negative = inhibition) at 10uM": 20.5}
{"smiles": "CC(OC(=O)C1CC(=O)N(Cc2ccco2)C1)C(=O)Nc1ccccc1[N+](=O)[O-]", "note": "(stereo not shown)", "hERG current change (%, negative = inhibition) at 10uM": -19.1}
{"smiles": "COc1cccc(Nc2nc(-c3sc(N)nc3C)cs2)c1", "hERG current change (%, negative = inhibition) at 10uM": -18.2}
{"smiles": "CCC(=O)NC(NC(=S)Nc1ccc(S(N)(=O)=O)cc1)C(Cl)(Cl)Cl", "note": "(stereo not shown)", "hERG current change (%, negative = inhibition) at 10uM": -1.3}
{"smiles": "Cc1ccc(CNC(=O)CCCNS(=O)(=O)c2cccc3nonc23)cc1", "hERG current change (%, negative = inhibition) at 10uM": -11.4}
{"smiles": "COc1ccc(C(=O)NC(=S)Nc2ccccc2F)cc1", "hERG current change (%, negative = inhibition) at 10uM": 9.53}
